# Screening data (PubChem BioAssay)
# CYP2C9 inhib: blocks human cytochrome P450 2C9; CYP2C9 Supersomes, luciferin-H conversion, luminescence; AID 777; hit rate 20% among 96,000; P11712; inhibition, % at 5 µM;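 active means blocking of liver enzyme CYP2C9 beyond about 50% at 5 µM, limit read from the data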
# Target sequence (P11712 whole entry, looked up): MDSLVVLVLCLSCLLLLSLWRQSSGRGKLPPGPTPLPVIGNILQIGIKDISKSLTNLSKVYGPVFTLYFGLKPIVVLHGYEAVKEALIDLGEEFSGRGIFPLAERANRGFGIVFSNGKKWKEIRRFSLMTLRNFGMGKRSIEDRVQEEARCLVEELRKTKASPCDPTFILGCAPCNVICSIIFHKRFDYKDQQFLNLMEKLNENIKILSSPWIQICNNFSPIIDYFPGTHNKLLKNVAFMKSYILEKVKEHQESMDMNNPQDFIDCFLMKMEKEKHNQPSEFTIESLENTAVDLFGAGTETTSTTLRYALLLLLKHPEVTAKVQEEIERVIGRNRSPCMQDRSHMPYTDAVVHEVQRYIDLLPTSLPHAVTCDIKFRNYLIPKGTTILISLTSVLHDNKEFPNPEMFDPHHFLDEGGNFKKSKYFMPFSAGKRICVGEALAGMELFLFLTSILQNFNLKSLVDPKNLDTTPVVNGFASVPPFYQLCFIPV
# CYP2C19 activ: cytochrome P450 2C19 (human) activation; 96,000 tested, under 10 active; activation factor at 5 µM; recombinant CYP2C19, luciferin-H EGE luminescence; hits give high values; 0 = fully inhibited enzyme, 1 = untreated enzyme; AID 1025;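 active means activation factor of at least 2 at 5 µM in the primary screen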
# PostGolgi yeast: growth inhibition of a yeast mutant, post-Golgi transport screen. inhibition, % at 10 µM. hit rate 0.9% among 98,000. post-Golgi transport phenotypic cell assay;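 further: yeast cells grown in 1536-well plates; yeast grown about 18 h at 30C before absorbance read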
# CYP2C9 activ: activators of human CYP2C9 | P11712 | recombinant CYP2C9, luciferin-H conversion, luminescence; hits give high values; factor 1 = untreated enzyme, 0 = blocked | hit rate 1.4% among 96,000 | activation factor at 5 µM | AID 1024;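 active means activation factor of 2 or more for CYP2C9 at a 5 µM dose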
# PostGolgi ctrl: inhibits growth of the yeast control strain; efflux-deficient yeast background strain, growth absorbance A615, 16 h; inhibition, % at 10 µM; hit rate 5% among 98,000; AID 738
# CYP2C19 inh: human CYP2C19 inhibition; CYP2C19 Supersomes, luciferin-H EGE luminescence, 30 min; inhibition, % at 5 µM; hit rate 21% among 96,000; AID 778;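 active means CYP2C19 inhibition above a set limit at 5 µM in the primary screen, cut at about 50% in these data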
# Numbers stand for hits; . = inactive; / = not tested or not shown. An excerpt weighted towards active compounds, which were near 32% of everything screened. Unless noted, no stated cut-off is given here; in the data, active means inhibition above about 30%; inactive means the rest.
SMILES,CYP2C9 inhib,CYP2C19 activ,PostGolgi yeast,CYP2C9 activ,PostGolgi ctrl,CYP2C19 inh
Cc1cc(C)n(/N=C\c2c(O)ccc3ccccc23)c(=O)c1C(N)=O,.,.,.,.,.,.
CC(C)NS(=O)(=O)c1ccc(OCC(=O)N(C)Cc2ccccc2)cc1,.,.,.,.,.,51
O=C(CN1CCN(CC(=O)Nc2ccccc2C(F)(F)F)CC1)Nc1ccccc1F,.,.,.,.,.,84.8
COc1ccc(Br)cc1CNC(=O)C1CCCN(S(C)(=O)=O)C1 (configuration not stated),.,.,.,.,.,.
Cc1cc(C(=O)CSc2nncs2)c(C)n1-c1c(C)n(C)n(-c2ccccc2)c1=O,.,.,.,.,36,.
Cc1ccc(NC(=O)CCn2cccc2)cc1Cl,.,.,.,.,.,86.1
CCOC(=O)c1cnn(-c2cc(Oc3cccc(C)c3)ncn2)c1N,.,.,.,.,.,.
COC(=O)Cn1cc(C(=O)C2CC2)c2ccccc21,.,.,.,.,.,.
CCC(Sc1nc(N)cc(=O)[nH]1)C(=O)NC(C(=O)OC)c1ccccc1 (configuration not stated),.,.,.,.,.,.
O=C(CN1C(=O)C2(OCCCO2)c2ccccc21)NCc1ccccc1,.,.,.,.,.,64
CCCCCOC(=O)NCC(O)c1ccccc1 (configuration not stated),.,.,.,.,.,.
N#CCCNC(=O)CCN1CCCCC1,.,.,.,.,.,.
O=C(CSc1ccc2nnc(-c3cccc(F)c3)n2n1)NCc1ccco1,.,.,.,.,.,.
Cc1ccc(S(=O)(=O)NCCSc2nnc(N)s2)cc1,.,.,.,2,.,96
COc1ccccc1N1CCN(C(=O)CSc2ccc3c(C)cc(C)nc3n2)CC1,/,/,.,/,.,/
CC(=O)c1cccc(NC(=O)N2CCCC2C(=O)Nc2cc(C)ccc2C)c1 (configuration not stated),.,.,.,.,.,.
CC(C)NS(=O)(=O)c1ccc(OCC(=O)Nc2ccccc2F)cc1,.,.,.,.,.,.
COC(=O)C1=C(C)N(Cc2ccc(OC)cc2)C(=O)C1,.,.,.,.,.,97.4
COc1ccc(S(=O)(=O)N(CC(=O)O)c2ccccc2)cc1,.,.,.,.,.,.
COc1ccc(CCNc2cc(=O)[nH]c(N)n2)cc1,.,.,.,.,.,.
Cc1ccc(C)c(NC(=O)Cn2nc(C)c3ccccc3c2=O)c1,.,.,/,.,/,.
Cc1ccc(C(=O)Nc2c(-c3cccs3)c(=O)c3ccccc3n2C)cc1,98.0,.,.,.,.,.
COc1cccc(-c2nc(CSCC(=O)NCC3CCCO3)c(C)o2)c1 (configuration not stated),.,.,.,.,.,.
Clc1ccc(NC2=NCCCCC2)cc1,.,.,.,.,.,.
CCOc1ccc(NC(=O)CCN2CCN(S(=O)(=O)c3ccc(OC)cc3)CC2)cc1,53.2,.,.,.,.,.
SMILES,CYP2C9 inhib,CYP2C19 activ,PostGolgi yeast,CYP2C9 activ,PostGolgi ctrl,CYP2C19 inh
COc1ccc(CCNC(=O)c2sc3cc(C)ccc3c2Cl)cc1,55.9,.,.,.,.,50.2
O=c1[nH]ncc2c3ccccc3n(Cc3ccc(F)cc3)c12,72,.,.,.,.,.
Cc1ccnc(NC(=O)CCC(=O)N(CC(=O)NC2CCCCC2)Cc2ccc3c(c2)OCO3)c1,76,.,/,.,/,56
COc1ccc(OC)c(NC(=O)CSc2nc3ccccc3c(=O)n2CCNC(C)=O)c1,/,/,.,/,.,/
COc1ccc2c(c1)nc(N)n2Cc1ccccc1,.,.,.,.,.,85
COC(=O)c1cc(S(=O)(=O)n2nc(C)cc2C)c(Cl)cc1Cl,.,.,/,.,/,.
CN(c1ccccc1C(N)=O)S(=O)(=O)c1ccccc1,/,/,.,/,.,/
S=c1[nH]nc(-c2ccccc2)n1C1C=CCCC1 (configuration not stated),.,.,.,.,.,68
COc1ccc(C(=O)NCC(c2ccc(F)cc2)N2CCOCC2)cc1S(=O)(=O)N1CCCC1 (configuration not stated),.,.,.,.,.,92
Brc1ccc(CN2CCSCC2)cc1,.,.,.,.,.,59
CN(c1ccc(C(=O)Nc2nccs2)cc1)S(=O)(=O)c1ccccc1,51,.,.,.,.,73
CC(C)c1ccc(SCc2noc(C(=O)NCC3CCCO3)c2C(=O)O)cc1 (configuration not stated),60.7,.,.,.,.,.
COC(=O)C1=C(C)NC2=C(C(=O)CC(c3cccs3)C2)C1c1ccsc1 (configuration not stated),.,.,.,.,.,.
CC1(C)C(C#N)=C(N)OC2=C1C(=O)CCC2,.,.,.,.,.,67.9
O=C(Cn1cnc2c(oc3ccccc32)c1=O)NCC1CCCO1 (configuration not stated),.,.,.,.,.,.
CN(C)/C=N/c1c(C(=O)NCc2ccccc2)nnn1Cc1ccccc1,.,.,.,.,.,.
Nc1nc2n(n1)C(c1ccc(F)cc1)CC(c1ccc(F)cc1)N2 (configuration not stated),.,.,.,.,.,71
CCOC(=O)C1=C(C)NC(SCC(N)=O)=C(C#N)C1c1cccs1 (configuration not stated),52,.,.,.,.,52
Cn1c(=O)oc2cc(S(=O)(=O)N3CCCC(C(=O)Nc4ccc5c(c4)OCCO5)C3)ccc21 (configuration not stated),.,.,.,.,31,.
O=C1CC(C(=O)Nc2ccc(Br)cc2)C2(CCCC2)O1 (configuration not stated),61,.,.,.,.,97
COC(=O)[C@H](C)NC(=O)Nc1cccc(C(F)(F)F)c1,/,/,.,/,.,/
Cc1ccc(S(=O)(=O)NCC(=O)N(CC(=O)NC2CCCC2)c2ccc3c(c2)OCCO3)cc1,61,.,.,.,.,.
O=C(O/N=C1/CCSc2ccccc21)c1ccccc1,.,.,.,.,.,.
O=C(CN1CCN(S(=O)(=O)c2ccccc2)CC1)NC(=O)NCc1ccccc1,62.3,.,.,.,.,.
